Compound activity (PubChem BioAssay)
Sampled rows, rich in hits. Any-hit rate of the full collection: about 1.2%.
RGS4-Gao reg = human RGS4-Galphao interaction regulation; P09471; Multiplexed bead flow cytometry, RGS4-Galphao binding; actives lie on both sides; 0.33% of 220,000 active; binding response (% of control), % at 10 µM; in the data active means binding response below about 49% or above about 150%; inactive means in between;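 further: fluorescent Galphao activated with aluminum fluoride binding bead-coupled RGS4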
Target sequence (P09471 whole entry, looked up): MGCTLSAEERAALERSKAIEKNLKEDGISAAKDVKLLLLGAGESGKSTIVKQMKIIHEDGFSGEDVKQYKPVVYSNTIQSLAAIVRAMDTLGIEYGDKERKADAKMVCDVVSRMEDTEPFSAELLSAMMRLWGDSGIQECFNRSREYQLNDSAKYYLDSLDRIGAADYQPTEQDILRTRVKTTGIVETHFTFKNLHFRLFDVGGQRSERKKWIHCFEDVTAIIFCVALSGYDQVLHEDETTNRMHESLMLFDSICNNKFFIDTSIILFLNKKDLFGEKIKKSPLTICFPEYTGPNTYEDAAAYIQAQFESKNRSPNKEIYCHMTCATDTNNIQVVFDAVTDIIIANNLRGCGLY
Avidin fluor = compound fluoresces at 488/530 nm on avidin beads | compound fluorescence 488/530 nm, flow cytometry; hits give high values | fluorescence (KMESF) at 10 µM | 0.38% of 220,000 active | AID 1775; in the data active means fluorescence above about 47
RGS16-Gao = regulators of human RGS16-Galphao interaction; 0.38% of 220,000 active; O15492+P09471; bead-based flow cytometry RGS16-Galphao binding, fluorescence; actives lie on both sides; binding response (% of control), % at 10 µM;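 further: Galphao activated by GDP with aluminum fluoride before binding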
GSH bead fluor = GSH bead compound fluorescence profile; GSH beads flow cytometry, compound fluorescence 488/530 nm; hits give high values; fluorescence (KMESF) at 10 µM; 0.25% of 190,000 active; in the data active means fluorescence above about 89;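 further: glutathione beads carrying GST-tagged Bcl family fusion proteins plus one bare bead set; values are compound well signal with DMSO vehicle wells as background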
RGS7-Gao = human RGS7-Galphao interaction regulation. Multiplexed bead flow cytometry, RGS7-Galphao binding; actives lie on both sides. binding response (% of control), % at 10 µM. 0.35% of 220,000 active. AID 1439; in the data active means binding response below about 49% or above about 150%; inconclusive means no clear call, values can overlap the other calls; inactive means in between;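 further: fluorescent Galphao held in activated GDP-AlF4 state binding bead-coupled RGS7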
RGS8-Gao reg = regulators of human RGS8-Galphao interaction; multiplexed bead flow cytometry, RGS8-Galphao binding; actives lie on both sides; AID 1423; 0.34% of 220,000 active; response (percent of control binding), % at 10 µM; in the data active means response below about 60% or above about 140%; inactive means in between;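 further: Galphao activated as the GDP aluminium fluoride complex binding bead-coupled RGS8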
RGS-Gao = modulates binding between human RGS4 and Galphao | AID 1504 | multiplexed bead flow cytometry, RGS–Galpha-o binding | shares compounds with RGS16-Gao | 99% of 1,600 active | RGS4–Galpha-o binding response, % at 10 µM;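 further: fluorescently labeled Galpha-o bound to GDP with aluminium fluoride binding biotinylated RGS beads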
Target sequence (P09471 whole entry, looked up): as above
Target sequence (P49798 whole entry, looked up): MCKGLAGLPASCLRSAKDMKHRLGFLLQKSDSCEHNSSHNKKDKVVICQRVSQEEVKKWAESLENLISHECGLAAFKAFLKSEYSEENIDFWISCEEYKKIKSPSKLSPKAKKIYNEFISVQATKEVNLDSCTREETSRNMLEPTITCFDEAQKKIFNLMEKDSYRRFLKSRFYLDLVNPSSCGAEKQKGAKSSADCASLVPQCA
Biotin-avidin = biotin-avidin bead binding disruption counter-screen; shares compounds with RGS16-Gao; streptavidin beads, fluorescein-biotin binding, flow cytometry; inhibition, % at 10 µM; 1,700 tested, under 10 active; AID 1783;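 active means inhibition above 50%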;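 further: median green fluorescence of gated singlet beads compared with DMSO control wells; 0% = DMSO wells and 100% = complete loss of bead fluorescence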
RGS8-Gao confirm = confirmation of regulators of human RGS8-Galphao interaction; shares compounds with RGS16-Gao; 3% of 1,700 active; bead-based flow cytometry RGS8-Galphao binding, fluorescence; actives lie on both sides; binding response (% of control), % at 10 µM; in the data active means binding response below about 72% or above about 130%; inactive means in between;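 further: Galphao activated as GDP AlF4 complex before binding bead RGS8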
RGS7-Gao single = RGS7-Galphao interaction regulation, single point confirmation; response (percent of control binding), % at 10 µM; 7.8% of 1,700 active; shares compounds with RGS16-Gao; bead-based flow cytometry RGS7-Galphao binding; actives lie on both sides; in the data active means response below about 75% or above about 130%; inactive means in between;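 further: fluorescent Galphao activated with GDP and aluminum fluoride binding bead-coupled RGS7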
RGS16-Gao single = RGS16-Galphao interaction regulation, single point confirmation; shares compounds with RGS16-Gao; bead-based flow cytometry, RGS16-Galphao binding; actives lie on both sides; response (% of control binding), % at 10 µM; 4% of 1,700 active; AID 1838; in the data active means response below about 74% or above about 130%; inactive means in between;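 further: Galphao activated as the GDP aluminium fluoride complex binding bead-coupled RGS16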
RGS4-Gao confirm = confirmation of regulators of human RGS4-Galphao interaction; binding response (% of control), % at 10 µM; RGS4-Galphao binding, multiplexed bead flow cytometry; actives lie on both sides; shares compounds with RGS16-Gao; 4% of 1,700 active; in the data active means binding response below about 74% or above about 130%; inactive means in between
RGS19-Gao conf = RGS19-Galphao interaction regulation, single point confirmation; shares compounds with RGS16-Gao; bead-based flow cytometry RGS19-Galphao binding; actives lie on both sides; response (percent of control binding), % at 10 µM; 5% of 1,700 active; in the data active means response below about 50% or above about 160%; inactive means in between;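 further: 100% = no compound control and 0% = blank background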
Numbers without * were called inactive; i = inactive; ? = inconclusive; / = no result given; [ ] = dose if it differs, or a comment. Unless noted, how the calls were made is not given here.

SMILES	RGS4-Gao reg	Avidin fluor	RGS16-Gao	GSH bead fluor	RGS7-Gao	RGS8-Gao reg	RGS-Gao	Biotin-avidin	RGS8-Gao confirm	RGS7-Gao single	RGS16-Gao single	RGS4-Gao confirm	RGS19-Gao conf
CC1(C)CC(=O)C(Br)=C(O)C1	104.8	11	106.4	16	?	100.1	/	/	/	/	/	/	/
O=C(c1cnccn1)N(Cc1ccco1)C1(C(=O)NC2CCCC2)CCCCC1	100.3	13	104.6	49	102.5	100.0	/	/	/	/	/	/	/
Cc1nn(-c2ccccc2)c(C)c1/C=N\N1CCN(c2ccc(Cl)cc2)CC1	/	/	/	17	/	/	/	0.3	99.1	100.9	102.4	102.3	91.0
Nc1nc(-c2ccc(Cl)cc2)cc(C(F)(F)F)n1	126.2	7	280.1	8	117.7	142.1*[activator]	126.2*	-2.5	102.5	150.7*[activator]	111.5	126.3*[activator]	127.9
CCCCCNCc1ccc(OCc2ccc(Cl)nc2)c(OC)c1	116.1	25	265.6*[activator]	10	124.9	132.0	116.1*	-1.7	101.8	94.9	102.7	100.9	112.7
Cc1ccc(NCc2nnc(SCC(=O)O)n2Cc2ccccc2)cc1Cl	101.5	10	101.8	11	104.2	99.2	/	/	/	/	/	/	/
COc1nc(-c2ccccc2)cc(-c2ccccc2)n1	132.6	260*	107.2	26	206.8*[activator]	98.2	132.6*	-0.2	104.5	107.3	105.4	103.9	112.0
CC(CCc1ccccc1)NC(=O)CSc1nccc(=O)[nH]1 (configuration not stated)	12.2*	-2	7.1*	43	10.9*	21.1*	/	-1.0	97.3	79.3	91.4	90.5	78.8
CC(C)C(NC(=O)c1ccccc1)C(=O)NCCc1ccccc1 (configuration not stated)	106.9	13	116.5	21	109.4	104.6	/	/	/	/	/	/	/
Cc1nc(Cl)c(Cl)n1CCOc1ccccc1	-14.4*	-2	-7.5*	/	?	6.8*	/	1.0	101.4	107.9	103.3	104.6	101.3
O=C(C[n+]1ccc(-c2nnc3n2CCC3)cc1)c1ccc(Cl)c(Cl)c1	100.2	6	104.9	7	/	103.0	/	1.7	96.1	81.8	92.5	89.3	67.4
CC(=O)Nc1ccc(S(=O)(=O)NCC(=O)OCC(=O)N2CCN(c3ccccc3)CC2)cc1	82.4	1	21.3*	12	79.4	71.3	82.4*	-2.2	98.2	89.5	95.3	93.5	82.1
COc1cccc(NC(=O)c2ccccc2-c2nc(-c3ccc(F)cc3)no2)c1	/	/	/	33	/	/	/	-0.3	100.4	97.3	102.6	102.5	98.4
CCCSc1nc(=S)n(Cc2ccccc2)c(C)c1C(C)=O	101.1	11	98.8	15	?	100.7	/	/	/	/	/	/	/
CC(=O)Nc1ccc(C(=O)OC2CCOC2=O)cc1 (configuration not stated)	102.2	10	102.1	26	97.3	98.7	/	/	/	/	/	/	/
COc1ccccc1C(=O)N1CCNC(=O)C1CC(=O)Nc1cccc(C)c1 (configuration not stated)	103.2	143*	115.1	10	239.6*[activator]	100.8	103.2*	-3.3	100.3	99.6	99.7	100.6	100.7
Cc1ccc(C(C(=O)NCC2CCCO2)N(Cc2ccccc2)C(=O)c2ccc(-c3ccccc3)[nH]2)o1 (configuration not stated)	97.0	4	100.8	11	94.1	96.9	/	/	/	/	/	/	/
CC(O)c1cccc(NC(=O)CCCc2ccccc2)c1 (configuration not stated)	101.2	6	74.9	9	96.2	94.9	/	/	/	/	/	/	/
CC[n+]1c(/C=C/C=C/N(C(C)=O)c2ccccc2)sc2ccccc21	14.0*	/	149.9	25	148.6	98.0	/	-3.3	117.1	243.5*[activator]	153.4*[activator]	162.8*[activator]	278.4*[activator]
Cc1cccc(/C(N)=N/OC(=O)C23CC4CC(CC(C4)C2)C3)c1	80.1	1	12.1*	13	82.0	55.7*	80.1*	-0.7	103.5	102.7	103.3	100.9	104.1
O=C1c2ccccc2C(=O)N1CCc1ccccn1	127.3	3	i	24	117.0	152.9*[activator]	127.3*	1.0	102.2	99.6	99.4	97.9	54.3
CN(C)/C=C/C(=O)c1cnc(-c2ccccc2)s1	103.0	24	108.7	10	102.1	104.5	/	/	/	/	/	/	/
C=CCN(C(=O)Nc1ccc(F)cc1)C1CC(=O)N(c2ccc(OC)cc2)C1=O (configuration not stated)	133.6	6	349.6	8	125.3	158.5*[activator]	133.6*	0.4	98.1	102.9	101.4	105.3	104.1
C=CCOC(=O)C(=O)/C=C/c1c(C)n(C)n(-c2ccccc2)c1=O	150.4*[activator]	5	131.9	20	154.2*[activator]	107.2	/	-0.5	101.6	106.4	104.3	105.5	98.5
O=C(CSc1nnc(-c2ccc(F)cc2)o1)Nc1ccc(S(=O)(=O)N2CCCC2)cc1	103.0	6	108.1	5	100.8	102.3	/	/	/	/	/	/	/
SMILES	RGS4-Gao reg	Avidin fluor	RGS16-Gao	GSH bead fluor	RGS7-Gao	RGS8-Gao reg	RGS-Gao	Biotin-avidin	RGS8-Gao confirm	RGS7-Gao single	RGS16-Gao single	RGS4-Gao confirm	RGS19-Gao conf
O=C(CC1Sc2ccccc2NC1=O)NCc1ccc(Cl)cc1 (configuration not stated)	98.9	12	96.7	21	93.4	97.7	/	/	/	/	/	/	/
Cc1ccc2c(c1)NC(=O)C(CC(=O)NCc1cccnc1)O2 (configuration not stated)	154.1*[activator]	3	284.9	21	144.6	160.9*[activator]	/	-0.6	97.0	104.4	98.4	98.6	99.8
Cc1cc(C)cc(OCC(=O)OCC(=O)Nc2ccc(Cl)cn2)c1	104.9	8	103.4	16	105.0	106.6	/	/	/	/	/	/	/
CCO[C@H]1OC(C(=O)N2CCN(Cc3ccc4c(c3)OCO4)CC2)=C[C@@H](C2CC2)[C@@H]1CCCO	51.4	3	55.9	20	42.0*	67.3	51.4*	-0.6	93.2	87.4	90.3	90.5	90.1
COC(=O)c1sccc1NC(=S)N1CCN(c2cccc(C)c2C)CC1	101.2	3	103.0	14	104.3	101.2	/	/	/	/	/	/	/
O=C(Nc1cccc(Cl)c1)NC1(C(=O)NCc2cccs2)CCCCC1	114.5	138*	96.5	25	232.3*[activator]	92.0	114.5*	-1.0	99.5	98.1	100.7	99.9	94.2
